Hits are enriched below; roughly 1.6% of the tested compounds scored in any of these assays.
KCNQ2 enhance – potentiators of rat KCNQ2 potassium channel; 310,000 compounds, 0.54% hits; B-score at 10 µM; CHO-K1 KCNQ2, FluxOR thallium flux fluorescence; stronger effect = higher value;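 active means fluorescence ratio B-score at least 3 SD of library B-scores, with initial fluorescence B-score within 3 of them, cut at about 5.3 in these data; same plate scores as AID 2156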;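 further: B-score of peak minus minimum over baseline fluorescence ratio after K+ and Tl+ stimulus; positive B-score means potentiation of KCNQ2 with more thallium influx and brighter signal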
KCNQ2 block – inhibitors of rat KCNQ2 potassium channel. CHO-K1 KCNQ2, FluxOR thallium flux, 20 min; stronger effect = lower value. B-score at 10 µM. 310,000 compounds, 1.1% hits;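 active means fluorescence ratio B-score at most minus 3 library SDs, with starting brightness B-score within 2 library SDs, cut at about -5.5 in these data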
Kir21 conf inh – confirmation of mouse Kir2.1 potassium channel inhibitors. shares compounds with KCNQ2 enhance. Kir2.1-expressing cells, FluxOR thallium flux fluorescence; stronger effect = lower value. Tl flux remaining, % of negative control (stronger effect = lower value), % at 10 µM. 2,300 compounds, 41% hits. AID 2032;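 active means Primary-screen hit whose thallium flux fell at least 3 control SD below untreated wells in both duplicates, with normal baseline fluorescence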
HEK293 ctr – counter-screen for Kir2.1 inhibitors: effect in parental HEK293 cells; shares compounds with KCNQ2 enhance; FluxOR thallium flux fluorescence; 0% = unstimulated blank wells; FluxOR signal as % of negative control (100 = no effect), % at 10 µM; 2,300 compounds, 19% hits; AID 2105;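 active means dye signal at least 3 control SD above or below untreated wells in both duplicates, raw fluorescence within 3, either direction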;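 further: percent is based on the flux ratio of peak minus minimum fluorescence over baseline F0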
CHO-K1 Tl ctr – parental CHO-K1 activity in KCNQ2 potentiator counter-screen; shares compounds with KCNQ2 enhance; parental CHO-K1 cells, FluxOR thallium flux fluorescence; zero = vehicle mean+3SD, 100% = vehicle-minus-blank window; activity increase over 3SD of controls, % at 10 µM; 1,200 compounds, 43% hits;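 active means signal rise of at least 3 SD above the untreated control mean, in both duplicate wells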;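 further: counter screen of KCNQ2 potentiator hits so any rise reflects channel-independent effects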
KCNQ1 sel pot – selectivity of KCNQ2 potentiators: effect on human KCNQ1. shares compounds with KCNQ2 enhance. CHO KCNQ1 stable, FluxOR thallium flux fluorescence; beyond 3SD, as % of vehicle-control signal. activation over 3SD threshold, % at 10 µM. 1,200 compounds, 28% hits;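 active means fluorescence ratio rise of at least 3 SD of vehicle wells above their mean, in both replicate wells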
Target sequence (P51787 whole entry, looked up): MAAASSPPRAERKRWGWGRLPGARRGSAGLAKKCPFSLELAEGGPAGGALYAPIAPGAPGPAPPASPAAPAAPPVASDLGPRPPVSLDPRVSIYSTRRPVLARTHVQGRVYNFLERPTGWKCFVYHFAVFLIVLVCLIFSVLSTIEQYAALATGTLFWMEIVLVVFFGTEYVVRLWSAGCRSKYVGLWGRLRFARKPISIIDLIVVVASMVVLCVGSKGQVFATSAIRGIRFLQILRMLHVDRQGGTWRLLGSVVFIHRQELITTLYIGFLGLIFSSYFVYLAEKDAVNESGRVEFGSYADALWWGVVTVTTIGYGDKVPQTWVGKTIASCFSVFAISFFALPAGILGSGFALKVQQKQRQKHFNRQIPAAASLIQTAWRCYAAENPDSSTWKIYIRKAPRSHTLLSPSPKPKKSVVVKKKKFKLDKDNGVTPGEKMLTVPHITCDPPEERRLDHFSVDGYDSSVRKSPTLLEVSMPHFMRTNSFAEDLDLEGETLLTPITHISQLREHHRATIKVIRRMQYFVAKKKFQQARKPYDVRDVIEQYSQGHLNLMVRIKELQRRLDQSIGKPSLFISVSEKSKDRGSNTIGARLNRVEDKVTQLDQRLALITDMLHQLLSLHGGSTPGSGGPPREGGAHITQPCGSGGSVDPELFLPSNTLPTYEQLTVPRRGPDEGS
KCNQ2 pot conf – confirmation of rat KCNQ2 potassium channel potentiators; AID 2287; shares compounds with KCNQ2 enhance; potentiation, less the hit threshold, % at 10 µM; 1,200 compounds, 68% hits; CHO-KCNQ2 cells, FluxOR thallium flux fluorescence;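 active means fluorescence ratio rising 3 SD or more over the vehicle control mean in both replicates, plus primary screen hit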;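 further: peak minus minimum thallium fluorescence divided by baseline after K/Tl stimulus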
Kir21 spec – tests whether KCNQ2 potentiators also affect mouse Kir2.1; 1,200 compounds, 2% hits; HEK293 Kir2.1, FluxOR thallium flux fluorescence; shares compounds with KCNQ2 enhance; activity over 3SD threshold, % at 10 µM;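 active means fluorescence ratio rise of at least 3 SD above the vehicle-control mean, seen in both replicates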
KCNQ2 W236L pot – potentiates the retigabine-insensitive rat KCNQ2 W236L mutant channel; shares compounds with KCNQ2 enhance; CHO KCNQ2-W236L, automated patch clamp current; current increase over 3SD of negative controls (%), stronger effect = higher value, % at 25 µM; 940 compounds, 10% hits; AID 2558;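 active means current increase at least 3 SD of the untreated controls above them in both duplicate recordings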
Of the large screens only hits and unclear results are named; the others gave an inactive call (follow-up assays come after a bar, where shown); ! = not confirmed by another sample.

O=C(Nc1ncc([N+](=O)[O-])s1)c1cccs1	KCNQ2 enhance 7.7! | Kir21 conf inh inactive | HEK293 ctr inactive | CHO-K1 Tl ctr 3.5 | KCNQ1 sel pot inactive | KCNQ2 pot conf inactive | Kir21 spec inactive
CNC(=S)N/N=C/C1=CCC2CC1C2(C)C (configuration not stated)	none
O=c1c2ccccc2nc(-c2ccc(Cl)c(Cl)c2)n1O	KCNQ2 enhance 15 | Kir21 conf inh inactive | HEK293 ctr 314% | CHO-K1 Tl ctr inactive | KCNQ1 sel pot inactive | KCNQ2 pot conf 50 | Kir21 spec inactive | KCNQ2 W236L pot inactive
CC(C)[C@H](NC(=O)OC(C)(C)C)c1nnc(S(=O)(=O)Cc2c(F)cccc2Cl)o1	none
Cn1c(Cc2cccs2)nnc1SCC(=O)Nc1ccccc1F	none (no result: KCNQ2 enhance)
COc1ccc(C(=O)NC(=S)Nc2cccc3nc(C)ccc23)cc1OC	none
C=CCNCCOCCOc1ccc(Cl)cc1C(C)(C)C	none (no result: KCNQ2 enhance)
O=C(NC1CCCC1)c1cc2cc(Br)ccc2o1	none (no result: KCNQ2 enhance)
N/C(=N\OC(=O)Nc1ccccc1)c1cccc(C(F)(F)F)c1	KCNQ2 enhance 11 | Kir21 conf inh inactive | HEK293 ctr inactive | CHO-K1 Tl ctr inactive | KCNQ1 sel pot 9.0 | KCNQ2 pot conf 23 | Kir21 spec inactive | KCNQ2 W236L pot inactive
COc1cc(OC)c(NS(=O)(=O)c2c(C)[nH]c(=O)[nH]c2=O)cc1Cl	none (no result: KCNQ2 enhance)
CCNC(=S)NNC(=O)c1csc(C(C)C)c1	none (no result: KCNQ2 enhance)
Cc1ccc(Nc2nc(-c3cccs3)cs2)nc1	none | Kir21 conf inh inactive | HEK293 ctr inactive
Cc1csc(NC(=O)c2ccc[nH]c2=O)n1	none
COc1ccc(S(=O)(=O)NCc2ccc(C(=O)O)cc2)cc1	none
CCOCCN1CCN(c2c(C)c(C)nc3cc(-c4cc(OC)cc(OC)c4)nn23)CC1	none
Cc1cccc(CSc2nnc(CCNC(=O)OC(C)(C)C)o2)c1	none (no result: KCNQ2 enhance) | Kir21 conf inh 33% | HEK293 ctr inactive
COc1cccc(Nc2nc3ccc(OC)cc3s2)c1	none
O=C(CSc1cccc[n+]1[O-])N1CCCc2ccccc21	KCNQ2 enhance 15 | Kir21 conf inh inactive | HEK293 ctr inactive | CHO-K1 Tl ctr inactive | KCNQ1 sel pot 1.2 | KCNQ2 pot conf inactive | Kir21 spec inactive
CC(C)(Oc1ccc(Cl)cc1)C(=O)N1CCC(C(N)=O)CC1	none
CCCCCCNC(=O)CC(c1ccccc1)c1cc(Br)ccc1O (configuration not stated)	KCNQ2 enhance 29 | Kir21 conf inh inactive | HEK293 ctr inactive | CHO-K1 Tl ctr inactive | KCNQ1 sel pot inactive | KCNQ2 pot conf 64 | Kir21 spec inactive | KCNQ2 W236L pot inactive
NC(=O)c1sc2nc(N3CCCCC3)c3c(c2c1N)CCCC3	KCNQ2 enhance 6.7 | Kir21 conf inh inactive | HEK293 ctr inactive | CHO-K1 Tl ctr 10 | KCNQ1 sel pot inactive | KCNQ2 pot conf inactive | Kir21 spec inactive | KCNQ2 W236L pot inactive
COc1ccc(CNS(=O)(=O)c2cc3c(cc2Cl)NC(=O)CO3)cc1	none (no result: KCNQ2 enhance)
CN(CCO)c1cc(N2CCC3(CC2)OCCO3)c2nonc2c1[N+](=O)[O-]	none (no result: KCNQ2 enhance)
CCN(CCCNC(=O)COc1cc(=O)n(C)c2ccccc12)c1cccc(C)c1	none (no result: KCNQ2 enhance) | Kir21 conf inh 60.0% | HEK293 ctr inactive
CSCc1ccc(C(=O)N2CCCC(Nc3ccc(F)cc3)C2)o1 (configuration not stated)	none (no result: KCNQ2 enhance) | Kir21 conf inh 50% | HEK293 ctr inactive
Cc1cc(=O)oc(C)c1C(=O)NCCC1=CCCCC1	none
CCOC(=O)c1c(-c2ccccc2)oc2ccc(O)c(CN(C)C)c12	none | Kir21 conf inh inactive | HEK293 ctr inactive
O=C1CC(O)(C(F)(F)F)Oc2c1ccc1ccccc21 (configuration not stated)	KCNQ2 enhance 5.7 | Kir21 conf inh inactive | HEK293 ctr 248% | CHO-K1 Tl ctr inactive | KCNQ1 sel pot 7.6 | KCNQ2 pot conf 44 | Kir21 spec inactive | KCNQ2 W236L pot inactive
CCCCC(=O)N1CCCC(c2nc3c(nnn3Cc3cc(C)ccc3C)c(=O)[nH]2)C1 (configuration not stated)	none (no result: KCNQ2 enhance)
Cc1cc2[nH]c(=O)c(=O)[nH]c2cc1S(=O)(=O)N1CCN(c2cccc(Cl)c2)CC1	none
CCc1cc(/C(Cc2ccccn2)=N\O)c(O)cc1O	none (no result: KCNQ2 enhance)
Fc1ccc(-n2cc(-c3ccccc3)c3c(=S)nc[nH]c32)cc1	KCNQ2 enhance 6.4 | Kir21 conf inh inactive | HEK293 ctr 182% | CHO-K1 Tl ctr inactive | KCNQ1 sel pot inactive | KCNQ2 pot conf 7.9 | Kir21 spec inactive | KCNQ2 W236L pot inactive
O=S(=O)(Nc1nc(-c2sccc2Cl)cs1)c1cc(Cl)ccc1Cl	KCNQ2 enhance 19 | Kir21 conf inh inactive | HEK293 ctr 339% | CHO-K1 Tl ctr 17 | KCNQ1 sel pot inactive | KCNQ2 pot conf 149 | Kir21 spec inactive | KCNQ2 W236L pot inactive
CC(=O)Nc1cc(C(F)(F)F)ccc1OCC1CCCO1 (configuration not stated)	none (no result: KCNQ2 enhance)
CC1(C)CCc2cc(CN3CCN(c4ccccn4)CC3)ccc2O1	none
O=C(CSc1nnc(COc2ccccc2)n1Cc1ccco1)NCc1ccco1	none
CC(NC(=O)C1CCC1)c1ccc(Br)cc1 (configuration not stated)	none
Cc1ccc(C)c(OCCCNCc2ccccc2)c1	none (no result: KCNQ2 enhance) | Kir21 conf inh 23.5% | HEK293 ctr inactive
CC(=O)Oc1cc2c3c(c1)/C(=C1/SC(=S)NC1=O)C(=O)N3C(C)(C)C=C2C	KCNQ2 enhance 6.8 | Kir21 conf inh inactive | HEK293 ctr inactive | CHO-K1 Tl ctr inactive | KCNQ1 sel pot 12 | KCNQ2 pot conf inactive | Kir21 spec inactive
CCc1ccccc1NC(=O)C1CCCN(c2ncnc3onc(-c4ccc(F)cc4)c23)C1 (configuration not stated)	none (no result: KCNQ2 enhance)
CCOC(=O)c1c(C)c(C(=O)NCCc2ccccc2)c(C)n1C	none (no result: KCNQ2 enhance)
O=C(C1=C[C@@H](c2ccc(C(F)(F)F)cc2)C[C@@H](OCc2ccc(CO)cc2)O1)N1CCN(Cc2ccc3c(c2)OCO3)CC1	none (no result: KCNQ2 enhance)
CC(C)Oc1ccc(CNC(=O)CC(c2ccccc2)c2cc(Cl)ccc2O)cc1 (configuration not stated)	KCNQ2 enhance 15 | Kir21 conf inh inactive | HEK293 ctr 128% | CHO-K1 Tl ctr 11 | KCNQ1 sel pot 18 | KCNQ2 pot conf 59 | Kir21 spec inactive | KCNQ2 W236L pot inactive
C1CCc2c(nc3nnnn3c2NCC2CC2)C1	none (no result: KCNQ2 enhance)
